High-throughput results: PubChem, Buhrlage Lab, Dana-Farber Cancer Institute and Novartis Institutes for BioMedical Research (Cambridge, Mass)
USP28 inh – human USP28 deubiquitinase inhibition | purified USP28, Ub-rhodamine cleavage fluorescence, 30 min | inhibition, % at 25 µM | 47,000 compounds, 3% hits
USP17 inh – blocks human USP17 ubiquitin-rhodamine cleavage; A8MUK1; purified USP17, Ub-rhodamine cleavage fluorescence, 3 h; inhibition, % at 50 µM; 47,000 compounds, 6.5% hits
Target sequence (A8MUK1 whole entry, looked up): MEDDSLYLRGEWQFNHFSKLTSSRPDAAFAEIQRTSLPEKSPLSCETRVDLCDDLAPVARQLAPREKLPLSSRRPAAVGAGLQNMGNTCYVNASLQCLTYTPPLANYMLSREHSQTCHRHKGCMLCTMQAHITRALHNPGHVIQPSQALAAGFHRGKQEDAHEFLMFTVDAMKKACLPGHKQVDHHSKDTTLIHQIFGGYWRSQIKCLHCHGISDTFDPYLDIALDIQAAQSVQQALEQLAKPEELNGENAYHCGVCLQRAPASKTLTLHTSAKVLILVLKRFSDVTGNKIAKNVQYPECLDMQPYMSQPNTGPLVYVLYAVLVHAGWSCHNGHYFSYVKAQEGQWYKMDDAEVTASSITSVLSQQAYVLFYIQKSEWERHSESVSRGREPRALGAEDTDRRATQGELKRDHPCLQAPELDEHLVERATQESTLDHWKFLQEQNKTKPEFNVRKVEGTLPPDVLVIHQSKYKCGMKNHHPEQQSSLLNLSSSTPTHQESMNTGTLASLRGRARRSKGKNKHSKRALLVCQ
USP30 inh – human USP30 deubiquitinase inhibition | AID 1645860 | inhibition, % at 25 µM | purified USP30, Ub-rhodamine cleavage fluorescence | 47,000 compounds, 5.3% hits | Q70CQ3
Numbers stand for hits; - = inactive; . = no result shown. A selection: hits, their analogues and other compounds. The true share with any hit is near 11%. Rule as the data show it: active = inhibition above about 30%; inactive = the rest.

SMILES	USP28 inh	USP17 inh	USP30 inh
COc1cccc(CNC(=O)c2cnc3sc4c(n3c2=O)CCC4)c1	-	-	-
COc1ccc(NC(=O)CSc2cc(N3CCCCC3)ncn2)cc1OC	-	-	-
COc1ccc(NC(=O)CSc2nccn2C2CCCCC2)c(OC)c1	-	.	-
Cc1cc(N2CC(C)OC2=O)nc(C2CCN(C(=O)OC(C)(C)C)CC2)n1 (centres undefined)	-	-	35.1
COc1ccc(CNC(=O)CCN2C(=O)c3cccnc3Sc3ccccc32)cc1	-	-	-
CC(C)OCCCn1c(=O)c2ccccc2n2c(CCC(=O)N3CCN(c4ccccn4)CC3)nnc12	-	-	-
CN1CCCC2(Cc3ccccc3CN(C(=O)C3CCCC3)C2)C1 (centres undefined)	-	-	-
CC(C)(C)c1ccc(OCc2ccc(C(=O)Nc3nc4ccccc4[nH]3)cc2)cc1	-	-	-
O=C(O)c1c(CNCc2cccnc2)c2ccccc2n1Cc1ccc(F)cc1Cl	-	-	-
Cc1ccc(CN2CC(=O)N3Cc4[nH]c5ccccc5c4C[C@@H]3C2=O)cc1	-	-	-
Cn1c(CCN2CCN(c3ccccn3)CC2)nc2cc(NC(=O)c3ccco3)ccc21	-	-	-
COC[C@H]1CCCN1C(=O)CC[C@H]1CNC(=O)[C@@H]2[C@@H](CCN2C2CCCCC2)N1C	-	-	-
O=C1CCCC2=C1C(c1ccc(Cl)cc1)n1c(nc3ccccc31)N2 (centres undefined)	-	-	37.2
Cc1ccccc1OCC(=O)Oc1ccc(C)c(-n2nc3ccccc3n2)c1	-	-	-
O=C(C1CCN(c2nc3ccc(-c4cccnc4)nc3s2)CC1)N1CCCC1	-	-	-
COC(=O)c1cccnc1-n1c(=O)c2cccnc2n(CC(=O)Nc2cc(Cl)ccc2OC)c1=O	-	-	-
CCCc1ccc(C(C)NC(=O)c2cnn3c(C(F)F)cc(-c4ccc(OC)cc4)nc23)cc1 (centres undefined)	-	34	-
O=C(NCc1cccc(Br)c1)c1cc2ccccn2n1	30.1	-	-
CCc1c(-c2noc(-c3ccc[nH]3)n2)nnn1-c1ccccc1	-	-	-
CCN1CCN(c2nc(-c3cnc(N4CCCCC4)nc3C)cc(=O)[nH]2)CC1	-	-	-
O=C(c1noc2ccc(S(=O)(=O)Nc3ccccc3F)cc12)N1CCCC1	-	-	-
Cn1cc(NC(=O)Nc2cccc(C(F)(F)F)c2)c2ccccc2c1=O	61	98	78
CC(=O)Nc1ccc2c(c1)nc(CCN1CCN(c3ccc(C)cc3)CC1)n2C	-	-	-
Cc1ccc(CNC(=O)c2nn(C)c3c2CCc2sccc2-3)cc1	36	.	33
COc1cc2c(=O)c(C(=O)c3ccc(F)cc3)cn(CC(=O)Nc3ccc4c(c3)OCCO4)c2cc1OC	-	37	-
SMILES	USP28 inh	USP17 inh	USP30 inh
COc1ccc(Cl)cc1NC(=O)c1cc2cccnc2n(C)c1=O	.	-	.
O=C(CC1CC1)N1C[C@@H]2c3nc(Nc4ccccc4)ncc3CS(=O)(=O)[C@@H]2C1	-	-	-
CC(=O)Nc1nsc(N2CCC(C(=O)N3CCN(c4ccc(C)cc4)CC3)CC2)n1	-	-	-
CSc1ccc(CNCc2c(C(=O)O)n(Cc3ccccc3)c3cc(C)ccc23)cc1	44	-	58
CCc1ccc(-n2c(=O)[nH]c3c(c2=O)C(C)(C)Cc2ccccc2-3)cc1	-	37	-
Cc1nc2nnc3ccc(C(=O)Nc4cccnc4)cc3c2n1C(C)C	-	-	-
O=C(O)C1CC(O)CN1C(=O)c1ccc2ccccc2n1 (centres undefined)	-	-	-
O=C(Nc1nc2c(s1)CCCC2)c1cccc(Cl)c1Cl	38	-	-
Cc1ccc(NC(=O)CN2CCC(c3nnc(C)s3)CC2)c(C)c1	-	-	-
CCn1c(=O)n(CC(=O)c2ccccc2F)c2c(C(N)=O)nc(-c3ccco3)nc21	-	-	-
CC(C)CCn1c(=O)c2ccccc2n2c(CCC(=O)NCC3CCCO3)nnc12 (centres undefined)	-	-	-
COc1nc(OC)nc(N2CCC(NC(=O)C(Cc3ccccc3C)NC(C)=O)CC2)n1 (centres undefined)	-	-	-
CCOc1cc(N2CCOCC2)c(OCC)cc1NC(=O)COC(=O)c1ccc2ncsc2c1	-	-	-
COc1ccc(CCNC(=O)c2cnn(-c3ccc([N+](=O)[O-])cc3)c2C2CCNCC2)c(OC)c1	-	-	34
Cc1c(C)c2ccc(OCC(=O)NCc3ccccn3)c(C)c2oc1=O	-	40	46
Cc1cc(N2CCN(c3ncccn3)CC2)nc2ccc(NC(=O)c3cccnc3)cc12	-	35	-
O=C(COc1ccc2ccc(=O)oc2c1)c1ccc2c(c1)OCCO2	-	43	-
O=C(NCCc1c[nH]c2ccccc12)C(=O)Nc1ccccc1C(=O)N1CCCC1	-	-	-
COc1ccccc1N1CCN(C(=O)CCCn2c(=O)[nH]c3ccc(Br)cc3c2=O)CC1	-	-	-
Cc1cccc(C(=O)NC(c2ccccc2)c2cccnc2)c1 (centres undefined)	-	-	-
Cc1cccc(OCc2cc(-c3ccccc3)no2)c1C	48.4	-	-
Cc1ccc(-c2nnc(SCc3noc(CCC(=O)Nc4ccccc4)n3)o2)cc1	-	-	40
O=C(Cc1cccc(C(F)(F)F)c1)N1CCc2[nH]cnc2C12CCCCC2	-	-	-
O=C(Cc1ccc(Cl)c(Cl)c1)Nc1cccc2ncccc12	-	-	-
CC(C)c1ccc(NC(=O)CC2C(=O)OCCN2Cc2ccccc2)cc1 (centres undefined)	-	-	-
SMILES	USP28 inh	USP17 inh	USP30 inh
CC1OC(CC(=O)O)CC23OC12C(=O)c1c(O)cccc1C3=O (centres undefined)	-	63	-
N#Cc1cccc(NC(=O)N2CCCn3c(nc4ccccc43)C2)c1	-	-	-
NC(=O)C1(N2CCCCC2)CCN(C(=O)c2[nH]nc3c2CCc2ccccc2-3)CC1	-	59	-
N#Cc1cccc(S(=O)(=O)N2CCc3nc4ccccc4n3CC2)c1	-	30	51
O=C(Nc1cccc(-c2nc3ncccc3o2)c1)c1cccc(-c2cc3ccccc3oc2=O)c1	69	68	67
COc1cc(C(=O)Nc2ccc3c(c2)OCCO3)ccc1OCC(=O)Nc1ccc(F)cc1	-	36	-
COc1ccc(C2CN3C(=O)c4ccccc4C3c3[nH]c4ccccc4c32)cc1 (centres undefined)	-	-	-
CCN(CC)S(=O)(=O)c1cc(C(=O)Nc2ccccc2Cc2ccccc2)ccc1C	-	-	-
COCCN(C)c1nc(C2CCN(c3ncccn3)CC2)cc2c1ncn2C	-	-	-
Cc1cc(C)c(NC(=O)CCC(=O)N2CCSc3ccccc32)c(C)c1	-	-	-
CC(C)n1cnc2nnc3ccc(C(=O)Nc4cccnc4)cc3c21	-	-	-
Cc1cccc(-c2nc(CN3CCC(C(=O)NCc4cccnc4)CC3)no2)c1	-	-	-
Cc1cc2cc(CNc3ncnc4c3nnn4C)ccc2[nH]1	-	49	-
COC(=O)c1cc(C#N)c(NCc2ccccc2)nc1C	-	59	-
COc1ccc2c(CNCCc3ccccc3)c(C(=O)O)n(Cc3ccc(F)cc3Cl)c2c1	-	-	30
O=C(O)CCNC(=O)C1CCC(Cn2cnc3ccccc3c2=O)CC1 (centres undefined)	-	-	-
